Calls of active or inactive are those of the source. How the calls were made is not given here.

The nature of the assay: Biochemical counterscreen for C difficile toxins, absence of UDPG, inhibitor dose response (AID 720650). Particulars: series mostly up to 19.5 µM; activity change, negative = inhibition: at the top concentration.
Regarding `O=C1Nc2ccc(Br)cc2C1Cc1ccccc1F` (stereo not drawn), the AC50 (as a rule, the midpoint of the concentration-response curve, whichever way the signal moves) is 7.69 µM (active). `CCOC(=O)c1cccc(NC(=O)CCNS(=O)(=O)c2cccc3nonc23)c1`: the “activity change, negative = inhibition” value is 4.43% (inactive). For the compound `C=CCN=c1scc(C)n1/N=C/c1ccc(O)c(O)c1`, the AC50 was > 39 µM (inactive).

In the case of `COc1cccc(CC(=O)OCC(=O)Nc2c(C)nn(-c3ccccc3)c2C)c1`, the “activity change, negative = inhibition” value is 0.671% (inactive). On the same count and under the same terms, to `CCCCn1c(CN2CCN(C(=O)c3ccco3)CC2)nc2c1c(=O)n(C)c(=O)n2C` belongs -3.65% (inactive).

On to `O=C1NN=C2CCCCCCC12` (stereo not drawn), for which the “activity change, negative = inhibition” value was -4.67% (inactive). On the same count and under the same terms, next, `Cc1ccc(C2=NS(=O)(=O)N(C)C(C(=O)NCc3ccc(F)cc3)=C2)cc1`: 6.63% (inactive).

Turning to `O=C(c1ccc(N2CCOCC2)c([N+](=O)[O-])c1)N1CCN(c2ccccc2F)CC1`, the AC50 was > 39 µM (inactive). For the compound `Nc1c(Cl)ncnc1NCCc1ccc(O)cc1`, the concentration at half-maximal activity (AC50) is 18.6 µM (active). The same measure, in the same setting: to `O=C(CSc1cccc2cccnc12)N/N=C/c1ccc(O)cc1` belongs 11.1 µM (active). Take `Cc1nc(SCC(=O)N2CCNC2=O)c(C#N)c(C)c1C`: the “activity change, negative = inhibition” value is -10.9% (inactive). Still for that read-out and setting: next, `C[C@H]1CN([C@@H](C)CO)S(=O)(=O)c2ccc(-c3ccncc3)cc2O[C@H]1CN(C)Cc1ccc(Oc2ccccc2)cc1`: -6.4% (inactive). As to `O=C(O)c1ccc(-c2ccc(O)c(F)c2)cc1`, the AC50 is 13.5 µM (active). As for `CCc1ccc2oc(-c3cc(N)ccc3Cl)nc2c1`, the “activity change, negative = inhibition” value was -14.5% (inactive). Same read-out and setting: next, `O=C(O)c1ccc(/C=N/NC(=S)NCCN2CCOCC2)cc1`: -2.89% (inactive). Consider `CN(C)CCNC(=O)c1cc2c(s1)-c1ccc(Cl)cc1SC2`, for which the AC50 was > 39 µM (inactive). As for `Cc1[nH]c(-c2ccc(F)cc2)cc1C(=O)N1CCN(c2ccccc2)CC1`, the “activity change, negative = inhibition” value is 0.332% (inactive). `CN(C)CC(=O)N1CC[C@@H]2[C@H]1c1cc(-c3ccccc3)ccc1N(C)[C@H]2CO`: the AC50 was 14.1 µM (active). Still for that read-out and setting: to `CCC(CO)[n+]1c(C)cc(/C=C2\Sc3ccccc3N2Cc2ccccc2)cc1C` (stereo not drawn) belongs 3.4 µM (active). Regarding `Cc1ccc(CN2C(=O)CN=C(c3ccccc3)c3ccccc32)cc1`, the “activity change, negative = inhibition” value was -8.71% (inactive). `C/C(CCc1ccccc1)=N\NC(=O)C1C2CCCCC21` (stereo not drawn): the “activity change, negative = inhibition” value was -1.85% (inactive). On to `S=c1nc(-c2cccc(Cl)c2)[nH][nH]1`, for which the AC50 was 3.82 µM (active). For the compound `CCNC(=O)C[C@@H]1CC[C@H]2[C@H](COc3ccc(NC(C)=O)cc3C(=O)N2C)O1`, the “activity change, negative = inhibition” value was 6.46% (inactive).

Take `N=C(N)c1ccc(N=Nc2c(O)ccc3c2[nH]c2ccccc23)cc1`: the “activity change, negative = inhibition” value was -3.4% (inactive). On the same count and under the same terms, to `O=C(C[C@@H]1CC[C@H]2[C@@H](COC[C@H](O)CN2C(=O)c2ccccn2)O1)NC1CCC1` belongs -6.78% (inactive). Consider `O=C(NNc1nc2c(F)cc(F)cc2s1)C1COc2ccccc2O1` (stereo not drawn), for which the AC50 was 0.699 µM (active). As to `CCCc1cc(-c2n[nH]c(C(=O)OCC)c2-c2cscn2)c(O)cc1O`, the “activity change, negative = inhibition” value is -11.6% (inactive).

Take `C[C@@H]1CN([C@H](C)CO)S(=O)(=O)c2ccc(-c3ccncc3)cc2O[C@@H]1CN(C)Cc1ccc(Oc2ccccc2)cc1`: the “activity change, negative = inhibition” value is -4.46% (inactive). On the same count and under the same terms, next, `Cc1ccc(Cc2c(-c3ccc(C)cc3)nc3ccc(Cl)cn23)cc1`: 9.5% (inactive). `Cc1n[nH]c(=O)nc1Nc1ccc(O)cc1`: the AC50 is 11.8 µM (active).

For the compound `O=C(CSc1ccccc1)Nc1cc(S(=O)(=O)N2CCOCC2)ccc1N1CCOCC1`, the “activity change, negative = inhibition” value was -3.91% (inactive). Regarding `c1ccc2[nH]c(-c3ccc4c(c3)OCO4)nc2c1`, the “activity change, negative = inhibition” value is -21.3% (inactive).

In the case of `CC(=O)N/C(=C\c1ccccc1)C(=O)Nc1ccc(O)cc1`, the AC50 is 17 µM (active).

`COc1ccccc1Oc1cn[nH]c1-c1ccc(O)cc1O`: the AC50 was 11.6 µM (active). In the case of `C=CCNc1n[nH]c(=S)s1`, the AC50 is > 39 µM (inactive).

Consider `COC(=O)c1ccc(C23CC4(C2)[C@H](CN(Cc2ccc(C(F)(F)F)cc2)[C@@H]4c2ccccc2)C3c2ccc(Cl)nc2)cc1` (stereo partly drawn), for which the “activity change, negative = inhibition” value is -0.958% (inactive). Consider `Nc1ccc(OCCCc2c(N)nc(N)nc2N)cc1`, for which the AC50 was 20.1 µM (active). `COc1ccc(Br)cc1C(=O)Nc1ccc(O)cc1`: the half-maximal activity concentration (AC50) is 9.64 µM (active).

These data come from PubChem BioAssay AID720650 (Broad Institute, 2013).
